Assay results published in PubChem BioAssay (NCATS).
Results filed as inconclusive are left out. Entries that show only a call come without a potency. Activity calls are given as the source filed them. The call rests on the fitted dose curve; in most records, active means well fitted cell-killing curve with a large enough effect; inconclusive means small, poorly fitted or top-dose-only effect, or effect the other way; inactive means flat fitted curve, though single readings scatter.

Experiment: qHTS assay for cell viability of the p53RE-bla HCT-116 cell line (AID 743292); further: nearly all actives have a fitted effect of over 55% in size
Conditions: p53RE-bla HCT-116 viability, ATP luminescence, 16 h; series mostly up to 95 µM
Summary of the method: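 Quantitative high-throughput format: compounds in DMSO were pinned onto p53RE-bla HCT-116 cells (4,000/well) and incubated 16 h at 37 C. Total intracellular ATP, read by CellTiter-Glo luminescence, reflects viable cell number.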
Potency means the concentration at half of the fitted maximal effect.

Row | Compound | Potency
1 | S=C=S | inactive
2 | C[C@H]1CC[C@@H]2[C@@H](C)[C@H]3[C@H](C[C@H]4[C@@H]5CC=C6CC(O[C@@H]7O[C@H](CO)[C@H](O)[C@H](O[C@@H]8O[C@H](CO)[C@@H](O)[C@H](O)[C@H]8O)[C@H]7O[C@H]7O[C@@H](C)[C@H](O)[C@@H](O)[C@H]7O)CC[C@]6(C)[C@H]5CC[C@]34C)N2C1 (some centres undefined) | 70.8 µM (active)
3 | CCOC(=O)c1ccccc1C(=O)OCC | inactive
4 | O=C(NCNC(=O)NC1C(=O)NC(=O)N1CO)NC1C(=O)NC(=O)N1CO (centres undefined) | inactive
5 | C=CCN=C=S | inactive
6 | O=CC=O | inactive
7 | CCCCCl | inactive
8 | N#CN | inactive
9 | COCC(C)N(C(=O)CCl)c1c(C)csc1C (centres undefined) | inactive
10 | ClCC1CO1 (centres undefined) | inactive
11 | [O]=[Cd] | inactive
12 | CC(C)Nc1ccc(Nc2ccccc2)cc1 | inactive
13 | O=C(O)C(Cl)(Cl)Cl | inactive
14 | [Cl-].[Cl-].[Hg+2] | inactive
